# HT1080 IDH1KD tx = toxicity to HT-1080 IDH1 knockdown cells (counter line) | 360,000 compounds, 2% hits | HT-1080 IDH1 knockdown viability, ATP luminescence, 48 h | Potency, µM (titrated, usually from 46.1 µM), without a hit: top-dose activity, negative = toxicity, hits mostly cytotoxic;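 further: 0% = DMSO wells and -100% = cell-free medium wells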
#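 Knockdown cells (IDH1KD HT-1080) received compounds 2 h after plating at 750 cells/well and were kept 48 h at 37 °C in 5% FBS RPMI. A CellTiter-Glo luminescence read gave % activity for curve fitting.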
# MCF10A rerep = inducers of DNA re-replication in MCF 10A breast cells | MCF 10A DNA re-replication, Hoechst nuclear intensity, 48 h | Potency, µM (titrated, usually from 46.1 µM), for the others: at the top dose activity, positive = re-replication, hits mostly activators | 350,000 compounds, 2.9% hits; further: % of control where 0% means no effect; nearly all actives have a fitted effect of over 50% in size
# KB-V1 cytotox = KB-V1 MDR subline cytotoxicity; KB-V1 MDR cells viability, CellTiter-Glo, 72 h; Potency, µM (highest dose often 46.1 µM), hits mostly cytotoxic; 400,000 compounds, 3.4% hits; AID 1347076; further: on the % scale 0 is the no-effect control and ±100 the full control effect; nearly all actives have a fitted effect of over 60% in size
#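 Cytotoxicity toward P-gp-expressing KB-V1 cells was determined as loss of CellTiter-Glo luminescence after 72 h at 37 degrees C. Compounds were tested in quantitative HTS format across a concentration range, with curves fitted to normalized data.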
# KB-3-1 tox = KB-3-1 parental cell cytotoxicity. KB-3-1 viability, CellTiter-Glo ATP luminescence, 72 h. Potency, µM (titrated, usually from 46.1 µM), most hits filed as cytotoxic. 400,000 compounds, 1.4% hits. AID 1347075; further: on the % scale 0 is the no-effect control and ±100 the full control effect; nearly all actives have a fitted effect of over 60% in size
#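 Multi-concentration cytotoxicity screen in KB-3-1 cells grown in DMEM lacking phenol red with 10% FBS. After 72 h at 37 °C with compound, ATP-dependent luminescence was recorded.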
# HT1080NT lethal = kills 2HG-producing HT-1080-NT fibrosarcoma cells; HT-1080-NT fibrosarcoma viability, CellTiter-Glo ATP luminescence, 48 h; Potency, µM (highest dose often 46.1 µM), without a hit: top-dose activity, negative = less viability, hits mostly cytotoxic; 360,000 compounds, 1.6% hits; AID 686970;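 further: NT is the 2HG producing partner of a matched IDH1 knockdown line; 0% = DMSO-treated cells and -100% = media-only wells without cells; nearly all actives have a fitted effect of over 55% in size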
#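 Viability of the 2HG-overproducing fibrosarcoma line after 48 hours of compound exposure at 37 degrees C was determined by luminescence with CellTiter-Glo, and concentration-effect curves were then fitted and categorized.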
# SW480 rerep = inducers of DNA re-replication in SW480 colon cancer cells | 340,000 compounds, 1.8% hits | SW480 DNA re-replication, Hoechst DNA content imaging, 48 h | Potency, µM (highest dose often 46.1 µM), without a hit: top-dose re-replication activation, most hits filed as activators | AID 624297; further: % of control where 0% means no effect; nearly all actives have a fitted effect of over 55% in size
#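 Compounds, transferred as 23 nL by pin tool, were incubated with cells for 48 hr; DNA content per nucleus was then quantified by Hoechst staining and fluorescence plate imaging.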
# * marks the source's active call; other numbers are inactive results; i = inactive; ? = inconclusive; . = no result shown; [ ] = dose if it differs, or a comment. In the library only some 8% were active in any assay of this set; here they are far more common. The call rests on the fitted dose curve; in most records, active means well fitted curve in the direction sought with a large enough effect; inconclusive means small, poorly fitted or top-dose-only effect, or another doubt; inactive means no such curve, though single readings can be large; an effect the other way counts as inactive or inconclusive. Potency means the concentration at half of the fitted maximal effect.
SMILES,HT1080 IDH1KD tx,MCF10A rerep,KB-V1 cytotox,KB-3-1 tox,HT1080NT lethal,SW480 rerep
COc1cc2c(cc1OC)C(C)N(CC(=O)Nc1ccc(C)c(S(=O)(=O)N3CCOCC3)c1)CC2 (stereo not drawn),?,-3.3%,i,i,16.4µM*,-8.9%
CCN(CC)c1ccc(/C=N/NS(=O)(=O)c2ccc(C)c([N+](=O)[O-])c2)cc1,-13.8%,9.7%,i,i,-18.0%,-2.6%
COc1ccc(-c2ccc(-c3nnn(CC(=O)N4CCOCC4)n3)cc2)cc1,-2.2%,10.8%,?,i,-4.8%,13.7%
Cc1cc(/C=C(\C#N)C(=O)Nc2ccccc2)c(C)n1-c1ccc2c(c1)OCO2,?,?,?,i,?,3.66µM*
CC(=O)c1ccc(NC(=O)c2sc3nc(N4CCOCC4)c4c(c3c2N)CCCC4)cc1,1.5%,2.31µM*,i,i,-0.4%,?
O=Cc1cc2ccccc2nc1SCc1ccc(Cl)cc1,7.31µM*,?,?,6.51µM*,5.17µM*,?
CC(C)n1c(SCC(=O)c2ccc(F)cc2)nc2c(sc3ccccc32)c1=O,.,.,i,i,.,.
COc1cc(/C=C/C(C)=O)cc(OC)c1OC,0.2%,?,i,23.1µM*,-8.5%,-7.5%
CCn1c(C)nc2cc(-c3nc4n(n3)Cc3ccccc3-4)ccc21,1.84µM*,16.6%,?,5.8µM*,2.06µM*,-13.6%
CCc1ccc(/C=N/NC(=O)c2cc(-c3ccncc3)nc3ccccc23)s1,?,1.03µM*,i,4.61µM*,?,3.66µM*
COc1cccc(/C=c2\s/c(=C/C(=O)c3ccc(C)cc3)[nH]c2=O)c1OC,5.5%,13.8%,?,i,2.1%,-4.1%
CC(=O)c1cccc(-c2ccnc3c2CC(C(=O)NCc2ccco2)O3)c1 (stereo not drawn),1.3µM*,.,0.92µM*,1.16µM*,?,.
CCCCN1CC(c2nc3ccccc3n2CCCCOc2cccc(C)c2C)CC1=O (stereo not drawn),.,.,18.4µM*,i,.,.
Fc1ccc(CN2CCN(C(c3ccccc3)c3ccccc3)CC2)cc1,5.2%,11.5%,i,i,2.9%,21.3%
Cn1c2ccccc2c2c(C(=O)N3CCN(c4cccc(Cl)c4)CC3)cn(C3CCCCC3)c(=O)c21,.,.,i,i,.,.
COc1ccccc1CNC(=O)C(CCSC)NC(=O)C1CCC(C)CC1 (stereo not drawn),1.4%,3.8%,4.11µM*,i,-2.6%,-2.6%
CCc1ccc(NC(=O)c2cc(CN3CCOCC3)on2)cc1,.,.,i,i,.,.
O=C(c1cc2c(c(-c3cccc(-c4ccncc4)c3)n1)[C@@H](CCO)N(C(=O)c1ccc3c(c1)OCO3)C2)N1CCOCC1,7.2%,.,i,i,-12.9%,.
Cc1nn(-c2ccccc2)c(C)c1/C=N/NC(=O)c1cccs1,-6.8%,15.7%,20.6µM*,?,-16.9%,?
CN(C)CCCNS(=O)(=O)c1ccc(NC2CCCCCC2)c([N+](=O)[O-])c1,?,?,?,18.4µM*,?,?
CC(C)OCCCNC(=O)c1c(N)n(/N=C/c2cccs2)c2nc3ccccc3nc12,5.4%,8.2µM*,?,i,17.4%,?
CC(C)CN(CC(C)C)S(=O)(=O)N1CCC(C(=O)N2CCc3ccccc3C2)CC1,0.7%,?,?,i,3.9%,-2.8%
CSc1ccccc1C(=O)Nc1nc2ccccc2c(=O)[nH]1,-1.6%,-2.8%,i,i,-25.3%,11.4%
O=C(NCc1cccnc1)c1ccc(COc2ccc(Cl)cc2)cc1,?,7.5%,i,i,-20.7%,?
CCCN(CCC)C(=O)CSc1nnc2cc(C)c3ccccc3n12,.,.,i,i,.,.
SMILES,HT1080 IDH1KD tx,MCF10A rerep,KB-V1 cytotox,KB-3-1 tox,HT1080NT lethal,SW480 rerep
O=C(c1ccco1)N1CCCN(C(=O)c2ccco2)CC1,5.6%,6.3%,i,i,15.6%,-13.1%
CC(=O)C1=CCC(c2ccccc2F)N(S(=O)(=O)c2ccc(C)cc2)C1 (stereo not drawn),?,.,i,i,?,.
CN(CC(=O)Nc1cccc(F)c1)C(=O)c1ccc2c(c1)CC(c1ccccc1)OC2=O (stereo not drawn),16.4µM*,18.4µM*,?,18.4µM*,?,18.4µM*
Cc1ccc(NC(=O)c2cc(=O)c3ccccc3o2)cc1S(=O)(=O)N1CCCCC1,?,?,9.2µM*,?,-24.1%,-2.0%
O=C(Nc1ccn(-c2ccccc2)n1)c1ccc(Cl)cc1,-17.4%,?,18.4µM*,i,-3.3%,-1.3%
COc1ccc2c(c1)c1c(c(=O)n(-c3ccc(C)cc3)c(=O)n1CC(=O)Nc1cc(C)ccc1C)n2C,.,.,i,i,.,.
O=C(N1CCN(c2ccc(F)cc2)CC1)C1(c2cccs2)CCOCC1,-3.3%,-20.8%,23.1µM*,i,0.4%,10.8%
COc1ccc(S(=O)(=O)N2CCCN(CC(=O)Nc3ccccc3F)CC2)cc1,-4.9%,1.1%,9.2µM*,i,15.3%,11.9%
CCCCN1CC(c2nc3ccccc3n2CCCCOc2cc(C)cc(C)c2)CC1=O (stereo not drawn),.,.,i,i,.,.
C=CCNCC(=O)N1N=C(c2ccc3ccccc3c2)CC1c1ccc(OC)cc1 (stereo not drawn),23.1µM*,?,i,i,23.1µM*,?
Cc1ccc(NC(=O)CSc2nc(N)cc(N)n2)cc1S(=O)(=O)N1CCOCC1,-4.6%,?,i,i,-6.7%,3.66µM*
CCOc1ccc(CCNC(=O)c2c(C)oc3ncn(CC(C)C)c(=O)c23)cc1,.,.,i,i,.,.
O=c1cc(N=Nc2ccc(Cl)cc2)[nH]c(=O)[nH]1,14.1%,3.66µM*,i,?,1.4%,5.17µM*
Cc1cccc(N2CCN(S(=O)(=O)c3ccc(-c4ccc(=O)[nH]n4)o3)CC2)c1C,-25.8%,20.6µM*,i,i,?,?
COc1ccc(NC(=O)Cn2c(=O)n(CCC(=O)NCCc3ccc(OC)c(OC)c3)c(=O)c3ccccc32)cc1Cl,.,.,?,i,.,.
Cc1cccc(N2CCN(Cc3ccc([N+](=O)[O-])o3)CC2)c1C,-11.3%,-3.0%,i,i,0.0%,?
O=C(Nc1ccc(C(F)(F)F)cc1)c1cc(S(=O)(=O)NC2CCCCC2)ccc1F,.,.,?,i,.,.
NC(=O)N1N=C2/C(=C/c3ccccc3)CCCC2C1c1ccccc1 (stereo not drawn),-28.5%,8.2µM*,?,?,?,17.5%
COc1cc(/C=C/C(=O)N2CCC=CC2=O)cc(OC)c1OC,4.11µM*,8.2µM*,?,?,5.8µM*,?

# Compound activity (PubChem)
